According to PubChem BioAssay:
Calls of active or inactive are those of the source. Unless noted, how the calls were made is not given here.

What was measured:
[1] = test system: Wnt5a (protein binding on small-molecule microarray); test: Wnt5a binders on small-molecule microarray, primary screen, biophysical, 635/667 nm fluorescence (AID 1142); details: 635 nm fluorescence, higher = more signal;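 further: fluorescence read at 667 nm with signal to noise per printed feature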
[2] = cell viability in Huh7 cells, primary screen, cytotoxicity control for HCV replication inhibitor project, CellTiter-Glo luminescence, basal, 48 h (AID 1143); details: Huh7 HCV replicon, higher = more signal, called active from +8 up or from −8 down;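 further: Huh7 hepatoma cells carrying a hepatitis C replication reporter with no stimulus; test concentration not given here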
[3] = P. aeruginosa biofilm formation inhibitors, primary screen, PAO1 strain, BacTiter-Glo luminescence, LB-PBS (AID 1144); details: 12 h, higher = more signal
[4] = CREB reporter modulators without forskolin, primary screen, cell-based, PC12, CRE-LacZ reporter, unstimulated (AID 1145); details: no forskolin, luminescence, 4.5 h, higher = more signal, called active from +8 up or from −8 down
[5] = CREB reporter modulators under forskolin, primary screen, cell-based, PC12, CRE-LacZ reporter, forskolin-stimulated (AID 1146); details: luminescence, 4.5 h, higher = more signal, called active from +8 up or from −8 down;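 further: PC12 cells with 6xCRE LacZ reporter stimulated by forskolin 10 µM; beta-galactosidase reporter signal reflecting CREB driven transcription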
[6] = molecular target: Streptavidin (Streptomyces avidinii) (UniProt P22629); test: streptavidin binders on small-molecule microarray, primary screen, artefact control for SMM compound annotation, biophysical, 635/667 nm fluorescence (AID 1147); details: streptavidin binding, higher = more signal;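 further: signal reflects streptavidin binding to arrayed compounds as a control protein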
Sequence of Streptavidin (Streptomyces avidinii) (P22629 whole entry, looked up): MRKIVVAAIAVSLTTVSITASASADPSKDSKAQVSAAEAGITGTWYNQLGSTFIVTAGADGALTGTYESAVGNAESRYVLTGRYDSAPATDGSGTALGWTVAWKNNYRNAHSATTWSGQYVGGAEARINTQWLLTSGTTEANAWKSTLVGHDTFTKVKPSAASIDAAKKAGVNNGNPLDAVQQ

[7] = small-molecule binders of probe aInhba, primary screen, biochemical, small-molecule microarray, 635/667 nm fluorescence (AID 1148); details: higher = more signal;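 further: score merges 667nm spot fluorescence with signal-to-noise for antibody binding to printed compounds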
Torsin-1A (Homo sapiens) [8] = molecular target: Torsin-1A (Homo sapiens) (UniProt O14656); test: torsin A binders from cell lysate, primary screen, small-molecule microarray, wild-type, 635/667 nm (AID 1149); details: COS7 hTOR1A-WT lysate, 635 nm fluorescence, higher = more signal
Sequence of Torsin-1A (Homo sapiens) (O14656 whole entry, looked up): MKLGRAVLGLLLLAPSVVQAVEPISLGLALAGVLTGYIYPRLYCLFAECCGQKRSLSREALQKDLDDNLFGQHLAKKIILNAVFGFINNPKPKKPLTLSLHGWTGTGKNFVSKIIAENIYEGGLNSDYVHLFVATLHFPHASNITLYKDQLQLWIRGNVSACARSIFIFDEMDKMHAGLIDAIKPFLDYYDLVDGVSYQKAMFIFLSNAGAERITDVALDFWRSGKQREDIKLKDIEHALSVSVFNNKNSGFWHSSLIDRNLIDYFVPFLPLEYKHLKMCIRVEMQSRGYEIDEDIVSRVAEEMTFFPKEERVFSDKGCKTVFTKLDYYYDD

Torsin-1A (Homo sapiens) [9] = molecular target: Torsin-1A (Homo sapiens) (UniProt O14656); test: small-molecule binders of mutant TOR1A in lysate, primary screen, cell lysate, small-molecule microarray, COS7 lysate, 635/667 nm fluorescence (AID 1150); details: COS7 hTOR1A mutant lysate, 635 nm fluorescence, higher = more signal;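 further: score pools 667 nm emission and signal to noise measuring lysate protein binding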
[10] = test system: Sonic hedgehog protein (Shh); test: small-molecule binders of Shh protein, primary screen, biochemical, small-molecule microarray, 635/667 nm fluorescence (AID 1151); details: small-molecule microarray binding, 635 nm fluorescence; higher = more signal;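 further: Shh protein binding to compounds spotted on small-molecule microarray slides; score combines spot fluorescence intensity with signal-to-noise across triplicate slides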
[11] = E. coli DRC41 culture turbidity changes, primary screen, E. coli filamentation inducer project, strain DRC41, OD650, 48 h (AID 1152);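 further: E. coli MC1000 strain DRC41 lacking acrAB efflux pump and sulA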; details: E. coli DRC41 (acrAB sulA), higher = more signal, called active from +8 up or from −8 down
[12] = small-molecule binders of probe aLefty1, primary screen, biochemical, small-molecule microarray, 635/667 nm fluorescence (AID 1153); details: higher = more signal;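 further: score merges spot fluorescence with signal-to-noise ratio from the scanned slide images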
[13] = PSAC antagonists in infected red cells, primary screen, cell-based, P. falciparum Indochina, OD700, 1 h (AID 1154); details: P. falciparum Indochina infected RBC osmotic lysis, higher = more signal, called active from +8 up or from −8 down
[14] = PSAC antagonists in infected red cells, primary screen, cell-based, P. falciparum Indochina, OD700, 2 h (AID 1155);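 further: lysis reports solute entry through the parasite surface anion channel PSAC; channel blockers reduce lysis of infected cells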; details: P. falciparum Indochina infected erythrocytes, osmotic lysis OD700; higher = more signal, called active from +8 up or from −8 down
[15] = osmotic lysis modulators in infected erythrocytes, primary screen, PSAC antagonist project, cell-based, P. falciparum Indochina, OD700, 3 h (AID 1156); details: higher = more signal, called active from +8 up or from −8 down
[16] = PSAC antagonists in infected red cells, primary screen, cell-based, P. falciparum Indochina, OD700, 18 h (AID 1157); details: P. falciparum Indochina infected erythrocytes, osmotic lysis OD700, 18 h; higher = more signal, called active from +8 up or from −8 down
[17] = modulators of S6 phosphorylation in cells, primary screen, cell-based, A549, cytoblot, luminescence, serum-stimulated (AID 1158); details: A549 phospho-S6 cytoblot, 5 h, higher = more signal;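 further: serum-stimulated A549 lung adenocarcinoma cells; signal is phosphorylated S6 detected by cytoblot immunostaining with HRP secondary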
[18] = molecular target: NADPH oxidase 2 (Homo sapiens) (UniProt P04839); test: NOX2-dependent H2O2 signal modulators, primary screen, NOX inhibitor project, cell-based, HEK293-NOX2, PMA-stimulated, Amplex Red fluorescence (AID 1159); details: 45 min, higher = more signal, called active from +8 up or from −8 down; further: test concentration not given here
Sequence of NADPH oxidase 2 (Homo sapiens) (P04839 whole entry, looked up): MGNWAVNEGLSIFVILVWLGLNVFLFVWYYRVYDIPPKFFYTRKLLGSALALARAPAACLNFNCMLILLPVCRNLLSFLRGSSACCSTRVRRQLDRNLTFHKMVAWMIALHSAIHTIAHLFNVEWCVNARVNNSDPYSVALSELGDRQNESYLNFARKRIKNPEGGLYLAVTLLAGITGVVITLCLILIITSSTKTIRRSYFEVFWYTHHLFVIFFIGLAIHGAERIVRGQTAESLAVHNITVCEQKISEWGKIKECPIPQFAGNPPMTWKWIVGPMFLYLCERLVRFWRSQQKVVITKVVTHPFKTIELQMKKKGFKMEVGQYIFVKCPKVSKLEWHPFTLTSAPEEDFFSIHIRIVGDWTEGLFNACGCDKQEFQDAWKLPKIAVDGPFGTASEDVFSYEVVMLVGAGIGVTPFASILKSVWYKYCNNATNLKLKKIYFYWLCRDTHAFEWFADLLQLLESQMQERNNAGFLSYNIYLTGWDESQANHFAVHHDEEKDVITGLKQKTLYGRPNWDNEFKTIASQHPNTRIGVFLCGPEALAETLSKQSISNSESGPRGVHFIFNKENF

[19] = molecular target: NADPH oxidase 4 (Homo sapiens) (UniProt Q9NPH5); test: NOX4-dependent H2O2 signal modulators, primary screen, NOX inhibitor project, cell-based, HEK293-NOX4, tetracycline-induced, Amplex Red fluorescence (AID 1160); details: 45 min, higher = more signal, called active from +8 up or from −8 down
Sequence of NADPH oxidase 4 (Homo sapiens) (Q9NPH5 whole entry, looked up): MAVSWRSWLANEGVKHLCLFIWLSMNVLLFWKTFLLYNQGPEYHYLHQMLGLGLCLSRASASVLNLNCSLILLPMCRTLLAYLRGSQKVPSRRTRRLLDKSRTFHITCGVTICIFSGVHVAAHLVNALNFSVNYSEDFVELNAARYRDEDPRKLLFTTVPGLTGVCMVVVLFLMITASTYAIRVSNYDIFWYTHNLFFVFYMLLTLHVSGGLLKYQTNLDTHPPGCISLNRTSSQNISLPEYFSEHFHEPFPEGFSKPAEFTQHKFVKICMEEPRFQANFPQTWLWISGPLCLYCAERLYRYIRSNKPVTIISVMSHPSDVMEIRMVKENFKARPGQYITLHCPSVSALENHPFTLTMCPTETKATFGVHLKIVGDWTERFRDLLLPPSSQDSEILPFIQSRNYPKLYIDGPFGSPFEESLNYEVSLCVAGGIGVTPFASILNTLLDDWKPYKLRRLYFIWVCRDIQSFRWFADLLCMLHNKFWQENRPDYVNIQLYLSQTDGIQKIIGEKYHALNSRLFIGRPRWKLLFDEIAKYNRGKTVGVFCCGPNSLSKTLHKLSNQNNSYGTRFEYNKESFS

[20] = molecular target: NADPH oxidase 5 (Homo sapiens) (UniProt Q96PH1); test: NOX5-dependent H2O2 signal modulators, primary screen, NOX inhibitor project, cell-based, HEK293-NOX5, Amplex Red fluorescence (AID 1161); details: HEK293-NOX5, ionomycin, 45 min, higher = more signal
Sequence of NADPH oxidase 5 (Homo sapiens) (Q96PH1 whole entry, looked up): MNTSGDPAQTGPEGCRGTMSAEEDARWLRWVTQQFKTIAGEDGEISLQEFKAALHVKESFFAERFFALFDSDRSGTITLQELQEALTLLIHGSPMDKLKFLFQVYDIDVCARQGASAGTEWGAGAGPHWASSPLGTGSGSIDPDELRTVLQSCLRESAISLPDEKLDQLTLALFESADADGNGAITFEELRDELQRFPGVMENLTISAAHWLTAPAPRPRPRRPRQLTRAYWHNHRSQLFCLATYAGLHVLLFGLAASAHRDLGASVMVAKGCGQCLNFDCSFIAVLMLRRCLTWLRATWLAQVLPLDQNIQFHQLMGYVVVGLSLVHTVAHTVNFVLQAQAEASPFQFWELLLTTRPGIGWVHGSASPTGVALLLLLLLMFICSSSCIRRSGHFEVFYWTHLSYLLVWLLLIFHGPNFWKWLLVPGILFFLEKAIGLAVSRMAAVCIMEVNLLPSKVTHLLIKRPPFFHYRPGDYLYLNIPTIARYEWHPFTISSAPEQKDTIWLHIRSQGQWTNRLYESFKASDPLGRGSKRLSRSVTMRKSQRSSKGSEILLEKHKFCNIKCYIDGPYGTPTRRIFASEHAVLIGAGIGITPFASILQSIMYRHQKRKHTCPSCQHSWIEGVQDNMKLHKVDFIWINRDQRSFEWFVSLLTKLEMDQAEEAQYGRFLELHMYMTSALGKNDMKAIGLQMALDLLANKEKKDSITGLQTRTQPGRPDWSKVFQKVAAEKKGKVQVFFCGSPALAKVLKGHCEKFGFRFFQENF

SMILES | composite z-score [1] | z-score [2] | z-score [3] | z-score [4] | z-score [5] | composite z-score [6] | composite z-score [7] | composite z-score (Torsin-1A (Homo sapiens) [8]) | composite z-score (Torsin-1A (Homo sapiens) [9]) | composite z-score [10] | z-score [11] | composite z-score [12] | z-score [13] | z-score [14] | z-score [15] | z-score [16] | z-score [17] | z-score [18] | z-score [19] | z-score [20]
C=CCOC(=O)[C@@H]1[C@H]2C(=O)O[C@H](c3ccccc3)[C@H](c3ccccc3)N2[C@H](c2ccc(OCCOC(=O)[C@@H]3C[C@@H]4C(=O)NCC(=O)N4[C@@H]3c3ccc(O)cc3)cc2)[C@@]12C(=O)Nc1ccc(I)cc12 | 0.828 | 0.489 (inactive) | -0.725 (inactive) | -0.13 (inactive) | -0.974 (inactive) | -0.259 | 0.029 | 0.877 | 0.706 | 1.53 | 0.0692 (inactive) | -0.404 | 0.894 (inactive) | 0.553 (inactive) | 1.58 (inactive) | 0.398 (inactive) | 0.0971 | 1.46 (inactive) | 0.978 (inactive) | 1.35
COCCOC(=O)N1C(=O)[C@@]2(c3ccccc31)[C@H](c1ccccc1OCCO)N1[C@H](c3ccccc3)[C@H](c3ccccc3)OC(=O)[C@H]1[C@@H]2C(=O)N1CCN(c2ncccn2)CC1 | -0.0525 | -2.08 (inactive) | 0.235 (inactive) | -0.0688 (inactive) | 3.84 (inactive) | 0.498 | -0.0102 | 0.447 | 0.489 | 1.34 | -0.102 (inactive) | 0.0402 | 4.19 (inactive) | 2.16 (inactive) | 0.98 (inactive) | 1.49 (inactive) | -0.248 | -0.652 (inactive) | -0.44 (inactive) | 0.183
Cc1ccc(N2C(=O)c3ccccc3[C@@H](C(=O)NC3CC3)[C@@H]2c2ccc(CO)cc2)nc1 | -0.645 | 0.256 (inactive) | -0.754 (inactive) | -0.062 (inactive) | 0.986 (inactive) | -1.76 | -0.282 | 1.23 | 0.969 | -0.958 | -0.0739 (inactive) | -0.138 | 1.92 (inactive) | -0.325 (inactive) | 0.62 (inactive) | -0.0389 (inactive) | -0.179 | 0.355 (inactive) | -0.647 (inactive) | -1.51
COCCCNC(=O)[C@]1(CCC(=O)OC(C)(C)C)N=C(c2ccc(OCCCO)cc2)O[C@@H]1c1ccccc1CN=[N+]=[N-] | 0.297 | 0.107 (inactive) | -0.514 (inactive) | -0.459 (inactive) | -1.18 (inactive) | 1.24 | 0.287 | 1.64 | 1.58 | 0.233 | -0.458 (inactive) | 1.06 | 26.3 (active) | 7.34 (inactive) | 0.785 (inactive) | 1.13 (inactive) | -0.0406 | -0.974 (inactive) | 0.289 (inactive) | -0.307
CCOC(=O)C[C@H]1[C@H](OC(=O)c2ccc(C(=O)c3ccccc3)cc2)[C@@H](NC(=O)c2ccc3ccccc3n2)c2cc(OCCCO)ccc2N1C(=O)c1ccccc1 | 0.369 | -0.0142 (inactive) | 0.0839 (inactive) | 0.498 (inactive) | 0.0154 (inactive) | 0.616 | 0.0561 | 0.484 | 0.605 | 1.2 | -0.983 (inactive) | -0.0683 | 0.839 (inactive) | -0.136 (inactive) | -0.883 (inactive) | -0.232 (inactive) | -0.322 | 0.34 (inactive) | 1.06 (inactive) | 1.2
O=C1C[C@@](C(=O)NCCN2CCOCC2)(c2ccc([N+](=O)[O-])cc2)[C@@H](c2ccc(CO)cc2)N1CC12CC3CC(CC(C3)C1)C2 | 0.455 | -5.78 (inactive) | 0.881 (inactive) | 1.62 (inactive) | -0.0481 (inactive) | 0.379 | 0.0154 | 0.179 | 1.21 | 1.37 | -3.18 (inactive) | 0.394 | 4.51 (inactive) | 1.23 (inactive) | 1.24 (inactive) | 0.548 (inactive) | 0.101 | -4.27 (inactive) | -2.56 (inactive) | -1.06
CC(C)OC(=O)C=C1C[C@@H](c2ccccn2)O[C@@H](c2ccccn2)O1 | 0.144 | -0.891 (inactive) | 0.589 (inactive) | -0.0137 (inactive) | -0.322 (inactive) | 0.546 | -0.0001 | 0.0581 | 0.0457 | 1.7 | -0.167 (inactive) | -0.0559 | 5.54 (inactive) | 1.2 (inactive) | -0.277 (inactive) | 0.562 (inactive) | -0.0693 | -0.223 (inactive) | -0.461 (inactive) | -0.405
CCCCN1CC=CC23O[C@@H]4C=CCCOC(=O)C4[C@H]2C(=O)N(CCCCCCO)[C@@H]3C1=O (stereo not given in full) | -0.767 | 0.311 (inactive) | 0.844 (inactive) | 0.333 (inactive) | -0.199 (inactive) | -0.564 | -0.208 | -1.22 | -1.23 | 1.65 | -0.288 (inactive) | -0.147 | 0.371 (inactive) | 0.491 (inactive) | 0.711 (inactive) | 0.258 (inactive) | -0.493 | 1.24 (inactive) | -0.13 (inactive) | 1.85
